Each structure is given as a SMILES string. “And” between values parts separate entries of the source, which are not always exact repeats. Equal values may be shown once. Results filed as inconclusive are left out. More than one record can exist for a structure, and the calls need not agree. The source made the active and inactive calls.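 How the source made its calls, unless noted: active means percent response above a set limit, the screen-wide mean plus 3 SD (cut at about 130% in these data); inactive means the rest.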

We go through 5 compounds from PubChem BioAssay.

A short description of assay [1]: rapamycin-like changes in RPL19A-GFP expression – cell-based, S. cerevisiae, multiplex flow cytometry, primary screen (AID 1862; in the data active means percent of DMSO control GFP below about 86%;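 further: lower values mimic rapamycin by blocking the RPL19A rise seen in DMSO cells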). Particulars: S. cerevisiae RPL19A-GFP strain, flow cytometry fluorescence, 3 h; at 10 µM; stronger effect = lower value.
Assay [2] can be described thus: TOR pathway GLN3 branch reporter MEP2-GFP changes – S. cerevisiae, multiplex flow cytometry, primary screen (AID 1867;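 active means GFP response, as percent of the DMSO control, above the screen-wide mean plus 3 SD, about 139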;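 further: median GFP channel fluorescence of barcode-gated MEP2-GFP cells measured by flow cytometry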). Particulars: S. cerevisiae MEP2-GFP strain, 3 h, at 10 µM, stronger effect = higher value, 100% means same as DMSO wells. (In general: Flow cytometry measures light scatter and fluorescence of single cells or particles in a stream.)
Assay [3] in a line: TOR pathway RTG branch CIT2 reporter changes – S. cerevisiae, GFP fusion, multiplex flow cytometry, primary screen (AID 1870).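 Further: barcoded CIT2-GFP strain pooled with four other GFP strains with rapamycin as positive control; median GFP fluorescence per well over plate mean of DMSO wells so 100% = DMSO.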 Particulars: S. cerevisiae CIT2-GFP expression, 3 h, at 10 µM, stronger effect = higher value.
Assay [4] is described as follows: TOR pathway LAP4-GFP level changes – S. cerevisiae, multiplex flow cytometry, primary screen (AID 1873;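 active means GFP signal, as percent of the solvent control, above the screen mean plus 3 SD, about 149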). Particulars: S. cerevisiae LAP4-GFP expression, 3 h, at 10 µM, stronger effect = higher value.
A short description of assay [5]: yeast AGP1-GFP level changes, GLN3 branch – cell-based, multiplex flow cytometry, S. cerevisiae, primary screen (AID 1887;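 active means GFP signal above the screen-wide mean plus 3 SD, that is over about 124.5% of the solvent control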;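 further: AGP1-GFP fusion strain of S. cerevisiae within a five-strain barcoded multiplex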). Particulars: 3 h, at 10 µM, stronger effect = higher value.
The nature of assay [6]: reduced mouse 2C T cell binding to pMHC/ICAM-1 vesicles – MLPCN validation set, flow cytometry, LFA-1/ICAM-1 modulator project, pilot screen (AID 2523;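 active means response below a set limit, under 55% cells CD8-positive and vesicle-bound, and CD8 cells' 90th-percentile brightness under 279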;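 on vesicle binding response: mean PE anti-B7-1 fluorescence of CD8+ cells relative to row control; 100% = QL9-loaded vesicles with DMSO vehicle in the same plate row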). Particulars: 2C mouse CD8+ T cells, at 7 µM, stronger effect = lower value; double positive events: measured here: CD8+/vesicle+ event percentage.
The target in assay [7] is Integrin beta-1 (Homo sapiens) + Integrin alpha-4 (Homo sapiens) (UniProt P13612+P05556). The experiment in a line: alpha4beta1 integrin LIBS antibody binding reduction – U937 cells, HUTS-21 mAb, flow cytometry, validation set, VLA-4 allosteric modulator project, pilot screen (AID 2674;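 active means inhibition above 50%, about 3 SD of the validation set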;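 further: antibody binding induced by the VLA-4 ligand LDV present at three times its Kd; 0% = LDV ligand with antibody and no compound and 100% = antibody without LDV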). Particulars: HUTS-21 LIBS mAb binding, at 6.7 µM, stronger effect = higher value, binding induced by LDV ligand.
Sequence of Integrin beta-1 (Homo sapiens) + Integrin alpha-4 (Homo sapiens) (P05556 whole entry, looked up): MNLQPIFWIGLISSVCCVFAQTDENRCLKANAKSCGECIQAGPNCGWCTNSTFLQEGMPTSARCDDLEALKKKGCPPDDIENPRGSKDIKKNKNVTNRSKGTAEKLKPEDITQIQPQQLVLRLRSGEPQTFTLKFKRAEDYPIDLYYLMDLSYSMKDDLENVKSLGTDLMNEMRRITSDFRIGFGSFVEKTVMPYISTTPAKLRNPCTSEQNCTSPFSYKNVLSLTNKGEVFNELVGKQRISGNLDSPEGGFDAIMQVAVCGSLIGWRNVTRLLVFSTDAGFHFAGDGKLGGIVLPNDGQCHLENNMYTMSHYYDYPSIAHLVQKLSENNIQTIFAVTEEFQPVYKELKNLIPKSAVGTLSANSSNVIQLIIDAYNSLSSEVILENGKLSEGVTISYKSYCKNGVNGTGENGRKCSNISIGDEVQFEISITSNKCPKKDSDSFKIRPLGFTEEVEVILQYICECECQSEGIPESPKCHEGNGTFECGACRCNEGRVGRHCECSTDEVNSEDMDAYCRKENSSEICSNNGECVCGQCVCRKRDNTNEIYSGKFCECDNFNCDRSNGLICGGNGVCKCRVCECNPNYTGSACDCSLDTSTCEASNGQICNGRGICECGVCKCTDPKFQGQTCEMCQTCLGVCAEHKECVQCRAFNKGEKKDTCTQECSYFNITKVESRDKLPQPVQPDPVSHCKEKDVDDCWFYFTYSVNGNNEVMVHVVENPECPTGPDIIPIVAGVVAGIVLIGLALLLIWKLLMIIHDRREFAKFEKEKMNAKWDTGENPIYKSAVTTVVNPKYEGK
Sequence of Integrin beta-1 (Homo sapiens) + Integrin alpha-4 (Homo sapiens) (P13612 whole entry, looked up): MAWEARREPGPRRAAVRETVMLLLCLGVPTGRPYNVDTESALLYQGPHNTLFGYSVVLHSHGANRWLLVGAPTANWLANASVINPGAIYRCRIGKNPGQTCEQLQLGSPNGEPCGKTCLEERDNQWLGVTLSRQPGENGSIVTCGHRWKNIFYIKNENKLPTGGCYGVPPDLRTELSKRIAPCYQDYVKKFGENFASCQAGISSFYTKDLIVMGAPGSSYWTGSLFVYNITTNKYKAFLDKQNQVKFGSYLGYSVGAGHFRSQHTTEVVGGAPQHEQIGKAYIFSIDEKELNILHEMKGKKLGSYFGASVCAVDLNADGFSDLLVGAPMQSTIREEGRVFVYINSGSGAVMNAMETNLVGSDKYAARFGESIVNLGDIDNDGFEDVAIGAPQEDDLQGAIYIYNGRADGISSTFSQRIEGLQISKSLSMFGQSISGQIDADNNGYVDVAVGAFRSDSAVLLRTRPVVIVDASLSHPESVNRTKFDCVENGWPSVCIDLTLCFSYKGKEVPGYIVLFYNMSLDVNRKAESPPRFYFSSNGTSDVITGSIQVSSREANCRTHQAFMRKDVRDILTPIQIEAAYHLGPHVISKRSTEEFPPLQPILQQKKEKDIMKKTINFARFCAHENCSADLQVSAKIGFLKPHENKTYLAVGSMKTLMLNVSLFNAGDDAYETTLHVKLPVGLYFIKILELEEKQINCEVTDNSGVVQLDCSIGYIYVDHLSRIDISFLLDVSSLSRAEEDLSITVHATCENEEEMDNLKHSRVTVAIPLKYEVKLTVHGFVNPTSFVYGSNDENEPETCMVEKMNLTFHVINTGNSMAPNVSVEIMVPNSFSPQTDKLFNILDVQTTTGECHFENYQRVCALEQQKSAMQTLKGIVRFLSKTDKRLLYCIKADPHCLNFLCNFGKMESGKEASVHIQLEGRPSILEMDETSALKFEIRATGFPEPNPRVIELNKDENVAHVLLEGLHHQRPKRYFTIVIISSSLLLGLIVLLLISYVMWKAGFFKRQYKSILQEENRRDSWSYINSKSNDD

The nature of assay [8]: calorie-restriction mimetic ROS inhibitors, yeast – validation compound set, pilot screen (AID 2706;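 active means superoxide response below 65% of plate, a cut near 3 SD across the whole screen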;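 further: yeast exposed to compound for one week at 30 degrees C before staining; 100% = mean of all compound wells on the same plate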). Particulars: S. cerevisiae aging, superoxide DHE fluorescence; at 10 µM; stronger effect = lower value.
Assay [9] concerns the target Beta-adrenergic receptor kinase 1 (Homo sapiens) (UniProt P25098). As to the kind of experiment: GRK2 binders displacing RNA aptamer, biochemical, validation, human GRK2, bead flow cytometry (AID 488806;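 active means aptamer binding inhibition above 30%, about 3 SD of noise from non-fluorescent compounds; inactive means inhibition at or below 30%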). Particulars: bead-bound GRK2, FAM-aptamer displacement, at 10 µM, stronger effect = higher value.
For assay [10], the target named is Beta-2 adrenergic receptor (Homo sapiens) (UniProt P07550). The experiment in a line: agonist-induced loss of surface beta2AR – cell-based, FAP fluorogen, flow cytometry, validation set, pilot screen (AID 504459;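 active means percent response above 42, roughly 3 SD of non-fluorescent test compounds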;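 further: agonist-driven loss of surface beta2AR via internalization measured by FAP dye flow cytometry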). Particulars: Am2.2-beta2AR cells, at 10 µM, stronger effect = higher value.
Sequence of Beta-2 adrenergic receptor (Homo sapiens) (P07550 whole entry, looked up): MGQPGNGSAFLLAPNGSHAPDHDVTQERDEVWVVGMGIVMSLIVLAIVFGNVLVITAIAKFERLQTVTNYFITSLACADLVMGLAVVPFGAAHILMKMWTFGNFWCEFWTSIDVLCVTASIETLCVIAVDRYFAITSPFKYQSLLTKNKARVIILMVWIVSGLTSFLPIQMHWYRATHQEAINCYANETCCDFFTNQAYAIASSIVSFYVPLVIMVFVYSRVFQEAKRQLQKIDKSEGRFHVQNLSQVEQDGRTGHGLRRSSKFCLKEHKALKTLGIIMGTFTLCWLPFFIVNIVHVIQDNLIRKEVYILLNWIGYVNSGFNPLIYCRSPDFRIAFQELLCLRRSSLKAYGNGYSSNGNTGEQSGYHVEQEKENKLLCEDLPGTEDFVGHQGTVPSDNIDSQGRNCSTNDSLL
The target of assay [11] is AP-2 complex subunit beta (Homo sapiens) (UniProt P63010). As to the kind of experiment: beta-arrestin/AP2 interaction blockers – biochemical, validation set, GST-AP2 beads, flow cytometry, pilot screen (AID 504541;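 active means inhibition above 54%, about 3 SD of non-fluorescent compounds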;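 further: AP2 carries R879A mutation and is captured from E. coli lysate; bead-bound FITC arrestin peptide fluorescence measuring arrestin peptide binding to AP2; 0% = DMSO wells and 100% = excess unlabeled arrestin peptide control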). Particulars: FITC arrestin peptide, at 10 µM, stronger effect = higher value, AP2 beta2 appendage fragment, R879A mutant.
Sequence of AP-2 complex subunit beta (Homo sapiens) (P63010 whole entry, looked up, the tested form may be a part, one chain of several): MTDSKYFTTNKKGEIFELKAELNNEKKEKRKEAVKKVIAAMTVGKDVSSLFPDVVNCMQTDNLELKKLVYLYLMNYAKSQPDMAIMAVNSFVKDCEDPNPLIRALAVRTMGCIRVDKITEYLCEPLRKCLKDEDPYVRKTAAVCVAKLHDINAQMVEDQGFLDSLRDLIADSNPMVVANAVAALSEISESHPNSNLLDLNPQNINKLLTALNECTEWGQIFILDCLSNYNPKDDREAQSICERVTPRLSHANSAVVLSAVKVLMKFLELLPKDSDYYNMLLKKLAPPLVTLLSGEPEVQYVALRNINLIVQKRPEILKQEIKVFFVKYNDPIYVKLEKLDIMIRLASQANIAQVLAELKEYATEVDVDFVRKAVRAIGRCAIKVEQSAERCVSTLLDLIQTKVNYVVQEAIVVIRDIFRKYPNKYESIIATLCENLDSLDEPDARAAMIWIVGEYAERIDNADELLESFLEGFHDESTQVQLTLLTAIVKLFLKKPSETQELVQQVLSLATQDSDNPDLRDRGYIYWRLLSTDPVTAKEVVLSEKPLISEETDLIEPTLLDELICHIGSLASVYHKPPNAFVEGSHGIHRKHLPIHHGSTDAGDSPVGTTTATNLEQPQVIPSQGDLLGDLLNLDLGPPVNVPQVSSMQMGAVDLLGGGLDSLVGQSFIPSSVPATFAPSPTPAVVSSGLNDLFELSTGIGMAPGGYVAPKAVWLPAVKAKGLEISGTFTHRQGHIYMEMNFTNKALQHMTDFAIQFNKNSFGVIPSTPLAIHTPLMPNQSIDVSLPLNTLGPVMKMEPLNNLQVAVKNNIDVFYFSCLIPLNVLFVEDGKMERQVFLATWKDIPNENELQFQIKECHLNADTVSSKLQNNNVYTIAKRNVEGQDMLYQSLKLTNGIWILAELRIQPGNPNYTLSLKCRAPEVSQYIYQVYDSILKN
Assay [12] in a line: cytosolic pH regulators acting via V-ATPase – S. cerevisiae, pHLuorin, HTS validation (AID 504600; in the data active means response above about 15%;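 further: plate controls were DMSO for no effect and reference compound for full effect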). Particulars: V-ATPase proton transport, at 10 µM, stronger effect = higher value.
For assay [13], the system named is anti-desmoglein-3 scFv antibody binding to human DSG3. The experiment in a line: blockers of pathogenic pemphigus antibody–desmoglein-3 binding – biochemical, validation compound set, bead-based, flow cytometry, pilot screen (AID 588368;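 active means binding below the plate cutoff, the plate median minus 3 SD, with a reading above zero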;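 further: signal is the median channel fluorescence of bead-bound GFP antibody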). Particulars: Protein G beads, DSG3-Fc, scFv-GFP binding, at 10 µM, stronger effect = lower value.
The nature of assay [14]: Nile Red efflux blockade in pump-expressing yeast – validation compound set, multiplex, phenotypic, pilot screen (AID 588506;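 active means efflux inhibition above 0.42, the validation set average plus 4 SD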;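 further: Nile Red retained in cells so higher fluorescence means more efflux inhibition; 0 = negative control wells and 1 = enniatin B 25 µM full block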). Particulars: S. cerevisiae pump-expressing triplex, Nile Red efflux flow cytometry; at 10 µM; stronger effect = higher value; the pumps come from Candida albicans.
The target of assay [15] is ATP-binding cassette sub-family B member 6 (Homo sapiens) (UniProt Q9NP58). The experiment in a line: blockers of ABCB6-driven porphyrin uptake – K562-ABCB6 cells, flow cytometry, validation set, pilot screen (AID 588550;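 active means inhibition above the screen-wide mean plus 3 SD, about 51%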;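 further: 0% = DMSO wells and 100% = benzethonium chloride 70 µM positive control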). Particulars: K562-ABCB6 porphyrin accumulation, 1 h, at 10 µM, stronger effect = higher value.
Sequence of ATP-binding cassette sub-family B member 6 (Homo sapiens) (Q9NP58 whole entry, looked up): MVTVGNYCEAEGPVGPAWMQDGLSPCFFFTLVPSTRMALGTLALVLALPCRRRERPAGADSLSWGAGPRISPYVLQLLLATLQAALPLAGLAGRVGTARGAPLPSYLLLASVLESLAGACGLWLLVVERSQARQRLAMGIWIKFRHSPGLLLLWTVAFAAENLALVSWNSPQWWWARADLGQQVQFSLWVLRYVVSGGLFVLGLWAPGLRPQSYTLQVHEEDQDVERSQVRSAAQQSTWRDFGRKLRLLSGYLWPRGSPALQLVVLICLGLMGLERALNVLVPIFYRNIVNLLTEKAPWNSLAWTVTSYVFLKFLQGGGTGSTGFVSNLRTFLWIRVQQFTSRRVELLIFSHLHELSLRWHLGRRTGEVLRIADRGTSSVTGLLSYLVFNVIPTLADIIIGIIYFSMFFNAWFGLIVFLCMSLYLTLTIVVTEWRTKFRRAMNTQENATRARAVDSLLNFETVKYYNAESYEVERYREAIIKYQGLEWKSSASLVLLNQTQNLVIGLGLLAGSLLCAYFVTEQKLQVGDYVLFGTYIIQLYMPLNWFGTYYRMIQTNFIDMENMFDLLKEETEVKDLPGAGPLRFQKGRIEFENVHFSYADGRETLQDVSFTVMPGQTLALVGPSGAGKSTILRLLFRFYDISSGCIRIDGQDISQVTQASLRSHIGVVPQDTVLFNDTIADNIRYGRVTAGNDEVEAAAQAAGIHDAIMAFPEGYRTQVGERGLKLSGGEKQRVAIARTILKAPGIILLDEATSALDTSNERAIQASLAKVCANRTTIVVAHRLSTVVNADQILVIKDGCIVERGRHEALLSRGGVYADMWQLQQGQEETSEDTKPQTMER
Assay [16] in a line: AML differentiation inducers, ER-HoxA9 marrow cells – cell-based, GFP/MAC1 double positive, flow cytometry, validation set, primary screen (AID 588685;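 active means differentiation response of at least 50%, scaled between solvent and reference control, from cells with both markers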;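 further: compound exposure lasts four days before antibody staining and flow analysis; 0% = DMSO wells and 100% = 5 µM fulvestrant positive control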). Particulars: stronger effect = higher value, normalized: vehicle 0, fulvestrant 100.

Sequence of Beta-adrenergic receptor kinase 1 (Homo sapiens) (P25098 whole entry, looked up): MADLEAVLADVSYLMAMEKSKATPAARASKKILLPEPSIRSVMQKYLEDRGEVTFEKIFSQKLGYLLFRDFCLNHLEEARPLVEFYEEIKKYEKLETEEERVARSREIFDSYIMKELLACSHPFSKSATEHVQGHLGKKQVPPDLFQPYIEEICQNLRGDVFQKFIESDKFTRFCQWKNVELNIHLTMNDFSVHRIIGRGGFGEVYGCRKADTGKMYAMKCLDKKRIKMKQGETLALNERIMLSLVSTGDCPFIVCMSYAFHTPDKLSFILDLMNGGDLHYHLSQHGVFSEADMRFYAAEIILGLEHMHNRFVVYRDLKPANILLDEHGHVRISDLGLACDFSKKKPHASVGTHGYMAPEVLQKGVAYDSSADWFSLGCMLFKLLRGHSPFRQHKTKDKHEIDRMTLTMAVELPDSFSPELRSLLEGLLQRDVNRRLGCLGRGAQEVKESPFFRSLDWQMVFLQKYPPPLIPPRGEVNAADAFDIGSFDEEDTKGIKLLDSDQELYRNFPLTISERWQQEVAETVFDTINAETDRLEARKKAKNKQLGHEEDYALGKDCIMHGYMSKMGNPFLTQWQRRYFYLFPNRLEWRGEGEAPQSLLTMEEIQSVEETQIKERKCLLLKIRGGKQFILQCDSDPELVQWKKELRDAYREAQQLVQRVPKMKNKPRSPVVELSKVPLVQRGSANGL

In the case of `COc1cc(Cc2cnc(N)nc2N)cc(OC)c1OC`, in [1], the percent of DMSO control GFP was 100% (inactive) and 102% (inactive). The GFP response vs DMSO in assay [2] is 95.1% (inactive) and 101% (inactive); in assay [4], 84.8% (inactive) and 103% (inactive). The percent response of DMSO control in [3] was 91.9% (inactive) and 102% (inactive). Also, in assay [5], the GFP response, % of DMSO is 96.4% (inactive) and 102% (inactive). Moreover, the double positive events in assay [6] is 62.8% and 60.9%. The vesicle binding response in [6] was 247% (inactive) and 222% (inactive). The inhibition – broadly, the change of the read-out against control, counted positive when it falls – was -113% (inactive) and 1.62% (inactive) in [7]; -0.17% (inactive) and -5.67% (inactive) in assay [11]; -11% (inactive) and 7% (inactive) in [15]. Besides, the superoxide response (% of plate) in assay [8] was 106% (inactive). In [9], the aptamer binding inhibition is 2% (inactive) and -4% (inactive). Also, the response in [10] is -5.11% (inactive); in assay [12] it was 1.16% (inactive) and -26% (inactive). Also, in [13], the binding (% of control) was 95.8% (inactive) and 103% (inactive). In addition, the efflux inhibition (fraction of control) in assay [14] is 0.61 (active) and 0.18 (inactive). Moreover, in assay [16], the differentiation response was 0.24% (inactive) and -3.43% (inactive).
Take `COc1ccc(-c2coc3c(CN4CCOCC4)c(O)ccc3c2=O)cc1`: the percent of DMSO control GFP in assay [1] is 105% (inactive). Also, the GFP response vs DMSO in assay [2] is 99.7% (inactive); in assay [4], 93.7% (inactive). Moreover, the percent response of DMSO control in assay [3] was 109% (inactive). Moreover, the GFP response, % of DMSO in [5] is 105% (inactive). In addition, in assay [6], the double positive events amounted to 57.5%. Also, in [6], the vesicle binding response is 118% (inactive). The values for the inhibition in [7], in assay [11] and in assay [15] were -5.11% (inactive), 55.9% (active) and -5% (inactive), respectively. Moreover, the superoxide response (% of plate) in [8] is 103% (inactive). For the same compound, the aptamer binding inhibition in assay [9] is -6% (inactive). The response in assay [10] was -34.4% (inactive); in [12] it was -2.03% (inactive). Moreover, the binding (% of control) in assay [13] is 103% (inactive). The efflux inhibition (fraction of control) in [14] is 0.31 (inactive). For the same compound, the differentiation response in [16] was -3.11% (inactive).
Regarding `Nc1ccc(C(=O)O)c(O)c1`, the percent of DMSO control GFP in [1] is 102% (inactive). For the same compound, the GFP response vs DMSO was 106% (inactive) and 107% (inactive) in [2]; 100% (inactive) and 111% (inactive) in [4]. In assay [3], the percent response of DMSO control was 99.7% (inactive) and 96.7% (inactive). For the same compound, in assay [5], the GFP response, % of DMSO is 104% (inactive) and 106% (inactive). Also, in [6], the double positive events was 61.7% and 60.8%. Also, in assay [6], the vesicle binding response is 199% (inactive) and 232% (inactive). Moreover, the inhibition in assay [7] was -2.43% (inactive) and 6.4% (inactive); in assay [11], -7.61% (inactive) and 3.32% (inactive); in assay [15] it was 3% (inactive) and 8% (inactive). In [8], the superoxide response (% of plate) was 95.4% (inactive) and 103% (inactive). Moreover, in [9], the aptamer binding inhibition is 5% (inactive) and 4% (inactive). The response in assay [10] is -5.54% (inactive) and 8.67% (inactive); in assay [12], -2.48% (inactive) and -0.83% (inactive). Besides, in assay [13], the binding (% of control) is 103% (inactive) and 100% (inactive). The efflux inhibition (fraction of control) in assay [14] is 0.28 (inactive) and -0.03 (inactive). Moreover, in [16], the differentiation response is -7.5% (inactive) and -31.2% (inactive).
`CCOc1ccc2ccccc2c1CNc1nnnn1C`: in assay [1], the percent of DMSO control GFP is 102% (inactive). In addition, the GFP response vs DMSO in [2] was 103% (inactive); in [4] it was 94% (inactive). In assay [3], the percent response of DMSO control is 107% (inactive). In assay [5], the GFP response, % of DMSO is 96.2% (inactive). In addition, in [6], the double positive events was found to be 65.8%. Moreover, the vesicle binding response in assay [6] was 1400% (inactive). For the same compound, the figures for the inhibition in [7], in assay [11] and in assay [15] were 18.2% (inactive), -1.6% (inactive) and 8% (inactive), respectively. The superoxide response (% of plate) in assay [8] was 91% (inactive). The aptamer binding inhibition in [9] was 3% (inactive). Moreover, the values for the response in assay [10] and in assay [12] were -8.39% (inactive) and 1.46% (inactive), respectively. Moreover, in [13], the binding (% of control) is 98.4% (inactive). Besides, the efflux inhibition (fraction of control) in assay [14] was 0.05 (inactive). Also, the differentiation response in [16] is 13.9% (inactive).
Take `CN(C)CCC(c1ccccc1)c1ccccn1` (stereo not given): in assay [1], the percent of DMSO control GFP was 97.2% (inactive). For the same compound, the GFP response vs DMSO is 130% (inactive) in assay [2] and 83.6% (inactive) in [4]. Moreover, the percent response of DMSO control in assay [3] was 97.9% (inactive). Also, the GFP response, % of DMSO in [5] is 86.1% (inactive). The compound also returned a double positive events in assay [6] of 64.9%. In addition, the vesicle binding response in assay [6] is 139% (inactive). Further, the results for the inhibition in assay [7], in assay [11] and in [15] were 14.2% (inactive), -9.57% (inactive) and 12% (inactive), respectively. In addition, the superoxide response (% of plate) in [8] was 93.1% (inactive). Moreover, the aptamer binding inhibition in [9] is 3% (inactive). Also, the response was -2.11% (inactive) in assay [10] and -0.43% (inactive) in [12]. For the same compound, in assay [13], the binding (% of control) was 97.8% (inactive). The efflux inhibition (fraction of control) in assay [14] was -0.35 (inactive). For the same compound, the differentiation response in assay [16] is 8.19% (inactive).
